Test results from PubChem BioAssay AID2314 (National Center for Advancing Translational Sciences (NCATS), 2010).
The whole screen tested about 300,000 compounds, of which about 37,000 (12%) were called active. Only a selection was taken, and actives are over-represented in it overall. Unmarked numbers belong to inactive results. Rule as the data show it: active = max response mostly above about 13% (no sharp cut-off); inactive = mostly below about 14%.

Test: Cycloheximide Counterscreen for Small Molecule Inhibitors of Shiga Toxin; also: read at 38.3 µM for the half of the compounds with a filed dose; 0% is about no effect
Settings: cell reporter, cycloheximide protein synthesis inhibition counterscreen; active compounds read high
Compound `C=CCN(CC=C)S(=O)(=O)c1ccc(C(=O)Nc2sc3c(c2C(N)=O)CCCCC3)cc1` has a max response of 3.07%.
Compound `COC(=O)CN1C(=O)C(C)(C)Oc2ccc(C(=O)Nc3cccc(OC)c3)cc21` has a max response of -5.75%.
In the case of `CN(C)Cc1c(C#N)c2ccccc2n1C`, the max response is reported as -3.13%.
`Nc1nc(SCC(=O)Nc2cc(C(F)(F)F)ccc2Cl)[nH]c(=O)c1NC(=O)c1ccco1` gave a max response of -2.16%.
`CCc1ccc(C(=O)NC(=S)Nc2ccccc2N2CCOCC2)cc1` gave a max response of 12.1%.
`O=C(CN1C(=O)CSC1=O)N1CCCC(Nc2ccc(F)cc2)C1` (centres undefined) gave a max response of -1.37%.
In the case of `CCn1nc(C)c(NC(=O)/C=C/c2ccc(OC)c(COc3ccc(Br)cc3)c2)c1C`, the max response is reported as 2.79%.
With `Nc1ncc(CN2CCCC(C(=O)Nc3ccc(-c4ccco4)cc3)C2)cn1` (centres undefined) the max response was -1.66%.
In the case of `CCN(Cc1ccncc1)C(=O)CCc1ccccc1`, the max response is reported as -2.09%.
With `COC(=O)C(C)Oc1ccc2c(c1)O/C(=C\c1cccc(Br)c1)C2=O` (centres undefined) the max response was 1.99%.
For `COc1ccc(-c2cn(-c3ccc(OC)cc3)c(=S)[nH]2)cc1`, the max response was 37.9% (active).
`CC1CN(C(=O)CCC(=O)NC2CCN(Cc3ccccc3)CC2)c2ccccc2O1` (centres undefined) gave a max response of -2.34%.
Compound `O=C(C[n+]1ccccc1)N/N=C/c1ccc(O)cc1` has a max response of -3.62%.
In the case of `CCCc1ccc(OCC(O)CN2CCN(CCO)CC2)cc1` (centres undefined), the max response is reported as -1.67%.
`COc1cccc(-c2nn(-c3ccccc3)cc2/C=C(\C#N)C(=O)NCCCn2ccnc2)c1` gave a max response of 10.5%.
Work on `O=C(CN(C(=O)CNC(=O)c1cccs1)c1cccc(F)c1)NC1CCCCC1` yielded a max response of 0.305%.
Work on `CC(=O)Nc1ccc(S(=O)(=O)N(C)c2nc3ccccc3nc2Cl)cc1` yielded a max response of 18%.
`COc1ccc(OCC(=O)NNC(=O)c2ccc(-c3ccccc3)cc2)cc1` showed a max response of -2.64%.
Work on `COc1ccc(S(=O)(=O)Nc2cccc3cccnc23)c(N)c1` yielded a max response of 23.5%.
In the case of `CCN(CC(=O)Nc1ccc2c(c1)OCCO2)Cc1cc(=O)oc2cc(C)c(C)cc12`, the max response is reported as 11.2% (active).
In the case of `CN(C)/C=C(/C(=O)c1ccc(Cl)c(Cl)c1)c1nnnn1-c1ccccc1`, the max response is reported as 0.0457%.
Compound `O=C(O)Cc1ccc(NC(=O)Nc2cccc3ccccc23)cc1` has a max response of 0.207%.
With `COc1ccc(NC(=O)C2CCCN(S(=O)(=O)c3cccc4cccnc34)C2)cc1` (centres undefined) the max response was -0.912%.
`Cc1ccc2c(c1)C1CN(C)CCC1N2S(=O)(=O)c1ccc(Oc2ccc([N+](=O)[O-])cc2)cc1` (centres undefined) showed a max response of -3.12%.
Work on `CC(=O)Nc1cc2ccc(OC(C)=O)cc2oc1=O` yielded a max response of -3.66%.
`CC(C)OCCCNC(=O)CN1C(=O)/C(=C/c2ccccc2F)Oc2ccccc21` gave a max response of -1.24%.
With `CCOC(=O)c1cc2cc(C)ccc2[nH]1` the max response was 39.7% (active).
In the case of `Cn1cnc2c1c(=O)n(Cc1ccccc1C#N)c(=O)n2C`, the max response is reported as 7.66%.
With `COc1cc(C(=S)N2CCOCC2)cc(OC)c1OC(=O)c1cc([N+](=O)[O-])c(C)c([N+](=O)[O-])c1` the max response was -3.02%.
For `COc1ccccc1NC(=O)CCC(=O)N1CC(C)Oc2ccc(C)cc21` (centres undefined), the max response was -2.59%.
In the case of `N#C/C=C1\Sc2ccccc2C(=O)N1CC(=O)N1CCN(S(=O)(=O)c2ccccc2)CC1`, the max response is reported as 27.7% (active).
`CC(=O)NC(=S)Nc1ccc(NC(=S)NC(=O)c2ccc([N+](=O)[O-])cc2)cc1` gave a max response of 10.5%.
`CC(C)CC(=O)N1CCN(Cc2cccc(Cl)c2)CC1` showed a max response of -0.27%.
In the case of `Cn1c(CC(=O)Nc2ccccc2)nnc1SCC(=O)c1ccccc1`, the max response is reported as 3.65%.
With `Cc1onc(-c2ccccc2Cl)c1C(=O)NCCn1ccc2ccccc21` the max response was -2.37%.
`CCc1ccc2nc3sc(C(=O)Nc4nnc(CC)s4)c(N)c3cc2c1` showed a max response of 17.3%.
Compound `COc1ccc(NC(=O)N2CCCC2C(=O)NCc2ccccc2Cl)cc1` (centres undefined) has a max response of -3.43%.
`O=C(O)CSc1c2c(nc3cc(C(=O)Nc4cccc(C(F)(F)F)c4)ccc13)CCCC2` showed a max response of -2.41%.
Compound `CSc1ccccc1C(=O)Nc1cccc(C(C)=O)c1` has a max response of 11.9%.
In the case of `O=C(Nc1ccc(Cl)c(Cl)c1)c1ccccc1NC(=O)C1CC=CCC1C(=O)O` (centres undefined), the max response is reported as 38.2% (active).
Compound `COc1ccc(CCNC(=O)c2ccc(CS(=O)(=O)c3ccc(Br)cc3)o2)cc1OC` has a max response of 10.1%.
For `COCCCNC(=O)Cn1cc(C(=O)C2CC2)c2ccccc21`, the max response was -2.09%.
Work on `O=C(CN(C(=O)c1csnn1)c1ccc(Br)cc1)NC1CCCC1` yielded a max response of -2.24%.
With `O=C(NCc1ccc(Cl)c(Cl)c1)c1cccnc1` the max response was -2.41%.
`COc1ccc(OC)c(C(=O)c2coc3ccc(OC)cc23)c1` showed a max response of -2.15%.
In the case of `COc1ccc(C2CC(c3cccs3)=NN2c2ccc(F)cc2)cc1OC` (centres undefined), the max response is reported as 15.3%.
`Cc1nc2ccc(C(=O)O)cc2[nH]1` gave a max response of -7.8%.
With `CC1CCN(Cc2nc(-c3ccc(Cl)cc3)no2)CC1` the max response was 14.8% (active).
For `N#Cc1c(NC(=O)C2CCCO2)sc2c1CCCCC2` (centres undefined), the max response was 48.6% (active).
Compound `CCOc1ccc(/C=N\NC(=O)c2c(C)nc3cc(C)ccn23)cc1` has a max response of 0.972%.
Compound `CCOC(=O)Cc1csc(SCC(=O)NC(C)C23CC4CC(CC(C4)C2)C3)n1` (centres undefined) has a max response of -2.6%.
`Cc1cc(NC(=O)CSc2nc3ccccc3n2CC(C)C)no1` showed a max response of 16.2%.
In the case of `Cc1occc(=O)c1OCc1ccc(F)cc1`, the max response is reported as 5.09%.
Work on `CC(C)=CCCC(C)CN1CCC(n2nccc2NC(=O)c2ccccc2)CC1` (centres undefined) yielded a max response of -5.01%.
For `O=C(Nc1cc(-c2nc3ncccc3o2)ccc1Cl)c1ccco1`, the max response was 7.89%.
In the case of `Cc1cc(C)nc(NC(=O)c2cccc([N+](=O)[O-])c2)c1`, the max response is reported as -2.71%.
Work on `CCOC(=O)C1(CCOC)CCN(Cc2cc3ccccc3s2)CC1` yielded a max response of -0.534%.
With `COc1c(C(C)C)oc2cc3oc(=O)ccc3cc12` the max response was 60.5% (active).
Compound `FC(F)(F)c1cc(-c2ccco2)nc(NCc2ccc(Cl)cc2)n1` has a max response of -4.49%.
With `COc1cc(/C=N/NC(=O)Cc2ccccc2)cc(OC)c1OC` the max response was -1.38%.
In the case of `CC(C)(C)C(=O)CSc1nc2ccccc2o1`, the max response is reported as 34.5% (active).
In the case of `O=C(Nc1ccccc1)O/N=C1/CCCc2occc21`, the max response is reported as 19.6% (active).
Work on `O=c1ccc(-c2ccc(S(=O)(=O)Nc3ccccc3)o2)n[nH]1` yielded a max response of -12.6%.
For `CCC(C)NC(=O)c1ccc(N2CCC3(CC2)OCCO3)c([N+](=O)[O-])c1` (centres undefined), the max response was 20% (active).
With `O=c1[nH]c(=S)[nH]c2[nH]c(=S)[nH]c12` the max response was -3.22%.
Work on `O=C(O)CCCCCCCCc1cn(CN2C(=O)c3ccccc3C2=O)nn1` yielded a max response of 1.15%.
`O=C(Nc1nnc(-c2ccc(F)cc2)s1)c1c(F)cccc1Cl` gave a max response of -1.16%.
In the case of `O=C(/C=C/c1ccccc1[N+](=O)[O-])NCC1CCCO1` (centres undefined), the max response is reported as 10.2%.
Work on `CC(=O)Nc1cccc([N+](=O)[O-])c1` yielded a max response of 5.16%.
Compound `CCOc1ccc(S(=O)(=O)N2CCN=C2Cc2ccccc2)cc1C` has a max response of -7.25%.
In the case of `Cc1ccc(-n2c(SCC(=O)N3CCC(C(=O)O)CC3)nc3ccccc3c2=O)cc1C`, the max response is reported as 25.2% (active).
`CC(=O)Nc1ccc(Nc2c3ccccc3nc3ccccc23)cc1` gave a max response of -9.79%.
Work on `CC(c1ccco1)N(C(=O)COc1ccccc1[N+](=O)[O-])c1ccccn1` (centres undefined) yielded a max response of 20.7%.
Compound `COc1ccc(-c2noc(CNC(=O)C(C)Oc3ccccc3)n2)cc1` (centres undefined) has a max response of 0.411%.
`Cc1ccc(N(CC(=O)NCC2CCCO2)C(=O)CNS(=O)(=O)c2ccc(Cl)cc2)cc1` (centres undefined) showed a max response of -3.88%.
With `O=S(=O)(c1ccccc1)c1nc(Cc2ccccc2)oc1N1CCOCC1` the max response was -5.23%.
For `COc1ccc(C2C(C(C)=O)=C(O)C(=O)N2c2nccs2)cc1` (centres undefined), the max response was -3.41%.
For `CCn1c(COc2ccccc2)nnc1SCC(=O)Nc1ccc2c(c1)OCCO2`, the max response was 8.26%.
For `Cc1ccc(C(=O)/C=C/Nc2ccc(S(=O)(=O)Nc3onc(C)c3C)cc2)cc1`, the max response was 48.2% (active).
With `O=C(Nc1ccc(NC(=O)c2cccs2)cn1)c1ccco1` the max response was 51.1% (active).
For `Cc1nc(C)c(-c2nnc(-c3cccc(S(=O)(=O)N(C)C)c3)o2)cc1C(=O)NN`, the max response was -1.43%.
In the case of `CN(C)C(=O)Oc1ccc2c(c1)O/C(=C\c1ccccc1)C2=O`, the max response is reported as 44.1% (active).
Work on `C=CCn1c(SCc2ccc(Cl)c(Cl)c2)nnc1C(CO)NC(=O)c1ccc(OC)cc1` (centres undefined) yielded a max response of 3.34%.
For `COC(=O)C(CC(C)C)NS(=O)(=O)c1cc(Br)ccc1Br` (centres undefined), the max response was -8.13%.
In the case of `CC(=O)Nc1ccc(C(=O)CSc2nc3ccc(C)cc3[nH]2)cc1`, the max response is reported as 19.9% (active).
Work on `COc1ccc(-n2c(O)c(C(C)=Nc3ccc4c(c3)CCC4)c(=O)[nH]c2=O)cc1` yielded a max response of -1.73%.
With `O=C(CSc1nc2ccccc2o1)N1CCN(c2ccccc2)CC1` the max response was -3.14%.
With `COc1ccc2c(c1OC)C(=O)N(c1ncn[nH]1)C2` the max response was 2.6%.
Work on `C/C=C/C(=O)OCc1csc(CC(=O)Nc2ccccc2C)n1` yielded a max response of 7.73%.
